# Records with an inconclusive call do not appear. Where a call stands in place of a potency, no number is given. The source made the active and inactive calls. Calls come from the whole dose curve; as a rule, active = well fitted inhibition curve with a large enough effect in the repeat runs; inconclusive = weak or mixed curves; inactive = no such curve, though single readings can be large or run the other way.
# Target: Cytochrome P450 2C9 (Homo sapiens) (UniProt P11712)
# Assay: Cytochrome P450 family 2 subfamily C member 9 (CYP2C9) small molecule antagonists: luciferase biochemical (cell-free) qHTS assay (AID 1645842); note: nearly all actives have a fitted effect of over 55% in size
# Conditions: P450-Glo CYP2C9 enzyme assay, luciferin luminescence; series mostly up to 57.4 µM
# In short: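 P450-Glo CYP2C9 system: proluciferin substrate with enzyme in mix containing 0.4% BSA, 10 min at room temperature, then NADPH regeneration solution added and incubated 1 h at 37C. Detection reagent stopped reaction; luminescence read after 20 min as RLU.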
# Potency is the fitted concentration of half-maximal effect.
# Chain of Cytochrome P450 2C9 (Homo sapiens) (P11712 whole entry, looked up): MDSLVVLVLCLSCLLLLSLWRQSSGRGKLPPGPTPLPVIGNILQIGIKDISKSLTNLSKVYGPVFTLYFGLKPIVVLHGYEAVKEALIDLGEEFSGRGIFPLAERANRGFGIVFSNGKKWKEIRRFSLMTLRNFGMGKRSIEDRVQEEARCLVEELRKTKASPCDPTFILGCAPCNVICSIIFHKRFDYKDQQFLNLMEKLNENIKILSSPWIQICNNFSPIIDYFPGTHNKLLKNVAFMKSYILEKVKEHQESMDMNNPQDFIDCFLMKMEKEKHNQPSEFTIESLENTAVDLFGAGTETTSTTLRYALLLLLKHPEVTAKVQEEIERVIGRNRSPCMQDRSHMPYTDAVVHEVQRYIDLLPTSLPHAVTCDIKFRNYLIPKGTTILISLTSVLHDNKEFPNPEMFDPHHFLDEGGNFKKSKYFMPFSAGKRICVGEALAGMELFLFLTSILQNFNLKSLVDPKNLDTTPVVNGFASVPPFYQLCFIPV
row,SMILES,Potency
1,Cc1cccc(N(C)C(=S)Oc2ccc3c(c2)C2CCC3C2)c1 (centres undefined),7.76 µM (active)
2,O=C(CCCl)NCCc1ccccc1,inactive
3,[O-][n+]1cccc(/C(Cl)=N/OC[C@@H](O)CN2CCCCC2)c1,inactive
4,Cc1cccc(OCC(O)CNC(C)(C)C)c1C (centres undefined),inactive
